These results are taken from PubChem BioAssay AID463173 (ICCB-Longwood Screening Facility, Harvard Medical School, 2010).

Hit rate of the full screen: of about 52,000 compounds, about 1,700 (3.3%) were called active. The entries come from a sample that favours actives as a whole. Values without a mark were called inactive. No stated cut-off is given here; in the data, active means survival mostly below about 52% (no sharp cut-off); inactive means mostly above about 56%.

The subject of the assay is Wild type. The assay is described as follows: growth inhibition of S. aureus wild type versus tarO mutant, primary screen, teichoic acid synthesis inhibitors, RN4220, OD600 (AID 463173). The conditions noted are these: S. aureus RN4220 wild type/DeltatarO growth, OD600, 18 h, hits give low values, screened at 18.75 µg/mL (by protocol).
In the case of `CCOc1ccc(NC(=O)Cn2cc(C(=O)C3CC3)c3ccccc32)cc1`, the survival was 78%. For the molecule `Cc1ccccc1-c1nc(CN2CCCC(C(=O)NCc3ccc(Cl)cc3)C2)c(C)o1` (stereo not drawn), the survival is 68%. Then `CCOCN(C(=O)Cn1c(C(C)O)nc2ccccc21)c1c(C)cccc1CC` (stereo not drawn), with 117%; and `Cc1noc(C)c1S(=O)(=O)N1CCC(C(=O)N2CCN(c3ccccc3)CC2)CC1`, with 128%; and `Cc1ccc2c(c1)-c1nc(-c3ccc(Cl)cc3)cc(-c3coc4ccccc4c3=O)c1CO2`, with 139%. Then `COC(=O)c1ccc(NC(=O)CSc2cn(CC(=O)N3CCCCC3)c3ccccc23)cc1`, with 89%; and `C=CCc1c(C)nc(SC)[nH]c1=O`, with 114%. Take `O=C(O)c1c(-c2ccccc2)oc2ccc(OCc3ccc(Cl)c(Cl)c3)cc12`: the survival is 0% (active). On to `COc1cccc(-c2nn(C)c3sc(C(=O)N4CCN(c5cccc(C)c5)C(C)C4)cc23)c1` (stereo not drawn), for which the survival was 72%. Turning to `O=C(Nc1cccc(Br)c1)c1cc(-c2ccc3c(c2)OCCO3)on1`, the survival is 80%. As for `COc1ccc(N(C)C(=O)c2cc3c(s2)-c2ccccc2OC3)cc1`, the survival was 13% (active). Turning to `Cc1csc2nc(COC(=O)c3cccc(NC(=O)COc4ccc(Cl)cc4)c3)cc(=O)n12`, the survival was 78%. Then `COc1ccc(C(Nc2ccccn2)c2ccc3ccc(C)nc3c2O)cc1C` (stereo not drawn), with 62%; and `CCC(=O)C1=C(c2ccc(F)cc2)N(C(=O)CC)n2cnnc2S1`, with 133%; and `COc1ccc(Nc2oc(/C=C/c3cc(OC)c(OC)c(OC)c3)nc2C#N)cc1`, with 78%. Take `COC(=O)c1c(NC(=O)COc2ccc(C(C)C)cc2)sc2c1CCCC2`: the survival was 51%.

As to `CCOc1ccc(CCNC(=O)c2c(C)oc3ncn(C)c(=O)c23)cc1`, the survival was 82%.

As to `COCCCN(Cc1ccco1)C(=O)c1cc2c(s1)-c1ccccc1OC2`, the survival was 12% (active). As for `Cc1ccc(NC(=O)N2CCN(c3cc(-c4noc(C)n4)ccc3C)CC2)c(F)c1`, the survival was -6% (active).

In the case of `CCn1c(=O)cc(OCC(=O)N(C)c2ccc(OC)cc2)c2ccccc21`, the survival is 78%. For `O=C(O)CCCn1c(=O)oc2ccccc21`, the survival was 99%. Regarding `CCOC(=O)c1c(-c2ccccc2)csc1NC(=O)c1nc(SCC)ncc1Cl`, the survival was 97%.

Consider `Cc1ccccc1CN1c2ccccc2S(=O)(=O)c2ccccc21`, for which the survival was 73%.

Consider `COc1cccc(C(=O)Nc2nc(-c3nnn(-c4ccccc4C(F)(F)F)c3C)ns2)c1`, for which the survival was 76%. The result for `O=C(Nc1ccc2c(c1)N(C1CCCC1)C(=O)c1ccccc1S2)c1ccc(F)cc1` reads 87%. Consider `Cc1ccc(NC(=O)c2sc3ccccc3c2Cl)cc1`, for which the survival was 76%. The result for `Cc1ccccc1Cc1c(C)nc2c(-c3ccccc3)c(C)[nH]n2c1=O` reads -13% (active); that for `CCOC(=O)C1CCC(CN(Cc2ccc(Cl)cc2)S(=O)(=O)c2cc(Cl)cc(Cl)c2)CC1` (stereo not drawn), 59%; that for `CCC(=O)N1c2ccc(S(=O)(=O)CCC(=O)NCc3ccccc3OC)cc2CC1C` (stereo not drawn), 87%.

In the case of `COc1ccc(NC(=O)CC2C(=O)N(c3ccc(C)cc3)C(=O)N2C2CCCCC2)cc1` (stereo not drawn), the survival was 74%.

Regarding `COc1ccc(C(=O)NCc2nc(-c3cccc(C)c3)no2)cc1OC`, the survival was 113%. On to `Cc1ccc(C(=O)Nc2cccc(C(=O)OCc3cc(=O)n4nc(C5CC5)sc4n3)c2)cc1`, for which the survival was 55%. On to `O=C(c1cccn1-c1nnc(N2CCCCC2)s1)N1CCN(c2ccc(Cl)cc2)CC1`, for which the survival is 73%. The result for `CSc1ccc(CCNC(=O)c2ccc3c(c2)c(C)c(C)n3Cc2ccc(F)cc2)cc1` reads 70%; that for `COc1ccccc1CNC(=O)c1ccc(Cn2c(SCc3ccccc3)nc3cccnc32)cc1`, 10% (active); that for `CS(=O)(=O)NCCc1csc2nc(-c3ccccc3)nn12`, -4% (active). On to `COCCCNC(=O)CN1C(=O)COc2ccc(S(=O)(=O)N3CCCCCC3)cc21`, for which the survival is 77%.

On to `CC(C)C(=O)Nc1ccc2nc(SCCOc3ccccc3)sc2c1`, for which the survival was 93%. For `COc1ccc(CC(=O)NCc2ccc3c(c2)CCN3C(=O)c2cccc(C)c2)cc1`, the survival is -6% (active). On to `O=C(CSc1nccn1Cc1ccccc1)Nc1nc2ccccc2s1`, for which the survival was 121%.

Consider `Oc1c(C(c2ccc(F)cc2)N2CCN(Cc3ccccc3)CC2)sc2nc(-c3ccco3)nn12` (stereo not drawn), for which the survival is 89%. As to `CCOCCCNC(=O)c1cnc2sc(N3CCCCCC3)nn2c1=O`, the survival is 68%.

As for `COc1cccc(C(=O)N(Cc2ccco2)c2ccccn2)c1`, the survival was 103%.

As to `CC1CCN(C(=O)CS(=O)(=O)Cc2ccccc2)CC1`, the survival was 102%. In the case of `Cc1oc2ncn(CC(C)C)c(=O)c2c1C(=O)N1CCN(c2ccc(F)cc2)CC1`, the survival is 57%.

`O=C(NCCc1ccc(Cl)cc1)c1ccc2c(c1)N(Cc1ccc(F)cc1)C(=O)CS2`: the survival was 10% (active). Consider `Cc1oc2c(C)c3oc(=O)c(CC(=O)N4CCCCC4)c(C)c3cc2c1C`, for which the survival is 83%. `CC(C)NC(=O)CSc1cn(CC(=O)N2CCCCCC2)c2ccccc12`: the survival is 95%. For `COC(=O)c1ccccc1NC(=O)COC(=O)c1ccco1`, the survival was 108%. `O=C(NC1CC(=O)N(c2ccccc2)C1)c1ccc(S(=O)(=O)N2CCOCC2)cc1` (stereo not drawn): the survival is 14% (active). The result for `COc1ccc(NC(=O)CC2C(=O)N(c3ccc(F)cc3)C(=O)N2Cc2ccco2)cc1` (stereo not drawn) reads 90%. With `COc1ccc(-c2noc(CN(C)S(=O)(=O)c3c(C)cc(C)cc3C)n2)cc1OC`, the survival was 78%. As for `CCOC(=O)c1c(NC(C)=O)c2c3c(sc2n1Cc1nc(-c2ccc(Cl)cc2)oc1C)CCCC3`, the survival was 81%.

In the case of `CCOC(=O)c1ccc(NC(=O)CSc2ccc(-c3ccccn3)nn2)cc1`, the survival was 90%. The result for `COc1ccc(-c2cn3c(n2)sc2cc(C(=O)NC4CCCc5ccccc54)ccc23)cc1` (stereo not drawn) reads 78%; that for `CC(=O)Nc1ccc2nc(SCCOc3ccccc3Cl)sc2c1`, 9% (active). For the molecule `COC(=O)c1ccc(Cn2nnc3sc4c(c3c2=O)CCC(C)C4)cc1` (stereo not drawn), the survival was 75%. Take `CC(=O)N(Cc1cccnc1)c1nc2c(C)c(C)ccc2s1`: the survival was 71%. As to `COc1ccc2c(Sc3ccc(Cl)cc3)c(C(=O)N3CCCCC3)[nH]c2c1`, the survival is 33%.

Take `Cc1ccc(NC(=O)Cn2c(=O)n(CCC(C)C)c(=O)c3cccnc32)cc1C`: the survival was 90%.

`COc1ccc(CCNc2nc3ccccc3c3nc(-c4cccc(C)c4)nn23)cc1OC`: the survival is 24%. As to `CC1(C)Oc2ccc(C(=O)N3CCCC3)cc2N(CC(=O)N2CCCCC2)C1=O`, the survival is 101%.

Turning to `Cc1cc(O)c(C(c2ccccc2)N2CCCCC2)c(=O)n1Cc1ccco1` (stereo not drawn), the survival was 77%. Take `CCOC(=O)c1cnc2c(C(F)(F)F)cccc2c1Nc1cccc(C(=O)OC)c1`: the survival is 26%.

For the molecule `Cc1cc(C)cc(Nc2cc(-c3ccccc3)nc(C)n2)c1`, the survival was 10% (active). As to `COc1ccccc1NC(=O)CSc1ncc(CO)n1Cc1ccc(F)cc1`, the survival was 121%.

With `COc1ccccc1-c1nn(CCC(=O)Nc2ccccc2)c2nc(C)cc(C)c12`, the survival is 86%.

For the molecule `Cc1ccc(Cl)cc1N1CCN(CCCNC(=O)c2ccc3nc(N4CCCCC4)sc3c2)CC1`, the survival was 45%. For `Cc1oc2ncnc(N3CCOCC3)c2c1C(=O)NCCc1ccccc1`, the survival was 85%. For `Cc1cc(C)cc(Nc2nc3cc(Cl)c(Cl)cc3nc2-n2nc(C)cc2C)c1`, the survival is 81%. For `CCOCCCn1c(SCC(=O)Nc2ccc(C)cc2)nc2ccccc2c1=O`, the survival was 83%. As for `CCc1nn2c(=O)cc(COC(=O)Cc3ccccc3)nc2s1`, the survival is 59%.

As for `Cc1ccc2ncc(C(=O)NCc3ccccc3Cl)c(=O)n2c1`, the survival is 93%. As for `O=C(CCC1N=C2c3ccccc3N=C(SCC(=O)Nc3ccccc3F)N2C1=O)NCc1ccccc1` (stereo not drawn), the survival was 76%. Consider `CC(=O)Nc1ccc(S(=O)(=O)N2CCC(C)CC2)cc1`, for which the survival is 112%.

`Cc1sc2nc(CN(CCc3ccccc3)C(=O)c3ccco3)[nH]c(=O)c2c1C`: the survival was 100%. Regarding `Cc1nn(C)c(C)c1S(=O)(=O)N(CC(=O)NCCc1ccccc1)c1ccc(C(C)C)cc1`, the survival was 86%.

For `Cc1cccc(Oc2coc3cc(OCC(=O)NC4CCCCC4)ccc3c2=O)c1`, the survival is 80%. On to `CCc1ccccc1NC(=O)Cn1nnc(C(=O)NCc2ccccc2Cl)c1N`, for which the survival was -3% (active). As for `COc1ccccc1C1Nc2ccccc2-n2c(-c3ccccc3)c3c(=O)n(C)c(=O)n(C)c3c21` (stereo not drawn), the survival is 65%. `Cc1ccc(C)n1-c1c(C(=O)NCCC(C)C)sc2ncccc12`: the survival was 79%. With `COc1cc(-c2nc(-c3ccccc3)c(-c3ccc(Br)cc3)[nH]2)cc(OC)c1O`, the survival was 5% (active). For `CCCCN(C)CCCNC(=O)C1CCN(S(=O)(=O)CCC)CC1`, the survival is 77%. With `Cc1ccc(C)c(N2CCN(c3nc4ccccc4n4c(C)nnc34)CC2)c1`, the survival was 87%. On to `CC(C)c1ccc(-c2nnn(CC(N)=O)n2)cc1`, for which the survival was 115%.

With `CCCn1nc(NC(=O)c2cccc(Cl)c2)c2cc3cccc(C)c3nc21`, the survival is 87%. For the molecule `COc1ccc(-c2noc(COc3cc(C)c(Br)c(C)c3)n2)cc1OC`, the survival is 80%. `O=C(NCc1ccc(F)cc1)c1ccc2oc(=O)n(Cc3ccccc3)c2c1`: the survival was -4% (active). Turning to `CC(C)NC(=O)CCC(=O)N1Cc2ccccc2Oc2ncccc21`, the survival is -2% (active).

Consider `Clc1cccc(Nc2ncnc3c2nc2n3CCCCC2)c1`, for which the survival is -1% (active). For `Cc1c(C(=O)Nc2ccc(F)c(Cl)c2)sc2nc3n(c(=O)c12)CCC3`, the survival was 81%. On to `Cc1cccc(-c2nc(Cn3c(SCc4cccc(C(F)(F)F)c4)nc4ccncc43)c(C)o2)c1`, for which the survival was 81%. The result for `Oc1c(C(c2ccccc2)N2CCCC2)sc2nc(-c3ccco3)nn12` (stereo not drawn) reads -3% (active).
